# Results: PubChem BioAssay
# Experiment: MRP1 drug-resistance reversers in H69AR cells – cell-based, doxorubicin co-treatment, pilot screen (AID 601)
# Settings: H69AR cells + 2 uM doxorubicin, CellTiter-Glo, 72 h; measured here: viability with 2 uM doxorubicin; at 10 µM; stronger effect = lower value
row,SMILES,viability
1,O=C(Cn1nnc(-c2cccc(C(F)(F)F)c2)n1)NC(=O)NCc1ccco1,77.5%
2,Cc1cccc(NS(=O)(=O)c2cc(C(=O)OCC(=O)Nc3cc(C)on3)ccc2C)c1,102%
3,O=C(O)c1c(Cl)c(Cl)c(Cl)c(Cl)c1C(=O)N1CCOCC1,92.8%
4,CCN1CCCC1CNC(=O)CS(=O)(=O)Cc1nc(-c2ccccc2C)oc1C (stereo not given),88.1%
5,Cc1ccc(OCC(O)Cn2c(=N)n(CCN3CCCCC3)c3ccccc32)cc1 (stereo not given),21.7%
6,O=C1c2ccccc2CN1CCNS(=O)(=O)c1ccc(Cl)cc1,84.8%
7,COC(=O)C1CCN(C(=O)c2sc3nc(-c4ccc(F)cc4)cn3c2C)CC1,77.9%
8,CCCCc1cc(=O)oc2cc(C)cc(OC(C)C(=O)O)c12 (stereo not given),95.8%
9,COc1cccc(OC)c1OCCN1CCN(C(=O)c2ccco2)CC1,85%
10,CC(C)NC(=O)CSCc1ccccc1Cl,76.8%
11,CC(=O)N1CCN(c2ccc(N=Cc3c(O)n(Cc4ccccc4)c(=O)[nH]c3=O)cc2)CC1,98.2%
12,CCC1=C(C(=O)OC)C(c2cc(OC)ccc2OC)C(C#N)=C(N)O1 (stereo not given),87.2%
13,CCCCCn1c(CN2CCN(C(=O)OCC)CC2)nc2c1c(=O)[nH]c(=O)n2C,82.7%
14,Cc1ccc(N2CCN(C(=S)c3ccc(N(C)C)cc3)CC2)cc1,92.4%
15,COc1ccccc1NC(=O)N1CCCC1C(=O)NC1CCCCC1 (stereo not given),84.7%
16,CCOc1ccc(OCC)c(NC(=O)CN2CCN(C(=O)c3ccco3)CC2)c1,30.6%
17,C=CCN(C(=O)CNC(=O)c1ccco1)C(C(=O)NC1CCCCC1)c1ccccc1F (stereo not given),93.5%
18,Cc1ccc2cc(CN(CC3CCCO3)S(=O)(=O)c3ccc4c(c3)OCCO4)c(=O)[nH]c2c1C (stereo not given),82.9%
19,COc1cc(OC)cc(-n2nnnc2SCC(=O)N2CCCC2)c1,92%
20,O=C(CSc1nnc(Cn2nnc(-c3ccccc3)n2)n1-c1ccccc1)Nc1ccc(F)cc1,71.8%

row,SMILES,viability
1,O=C(NC1CCCC1)c1ccc(S(=O)(=O)N2CCCC2)cc1,95%
2,C=CCSc1nnc(-c2ccccc2NC(C)=O)c(=O)[nH]1,83.4%
3,COc1ccc(C2C(=O)N(C3CCCCC3)CC(=O)N2Cc2ccco2)cc1 (stereo not given),79.5%
4,COc1ccc(-c2cc(O)cc(O)c2)cc1,79.9%
5,Cc1cccc(NC(=O)CCN2CCN(C/C=C/c3ccccc3)CC2)c1,96.1%
6,CCCn1c2ccccc2c2nnc(SCC(=O)OCC)nc21,80.2%
7,COc1cccc(C2C(C(=O)c3cc4ccccc4o3)=C(O)C(=O)N2CCN(C)C)c1OC (stereo not given),95.4%
8,O=C(COc1ccc(F)cc1Br)N1CCc2ccccc21,81.3%
9,S=C(c1ccc(-c2cc(Cl)ccc2Cl)o1)N1CCOCC1,107%
10,O=C(NCN1CCCCC1)c1cnccn1,106%
11,O=C(CSc1nnc(-c2ccco2)c(-c2ccco2)n1)Nc1ccccc1,89.8%
12,CCC1(c2ccc(F)cc2)NC(=O)N(CC(=O)c2ccc[nH]2)C1=O (stereo not given),86.9%
13,CCN1CCN(C(=O)c2ccc3c(=O)n(C4CCCC4)c(=S)[nH]c3c2)CC1,74.8%
14,N#CC1=C(N)SC(N)=C(C#N)C1CCc1ccccc1,31.9%
15,O=C(NCc1ccc2c(c1)OCO2)C1CCCN(S(=O)(=O)c2cccnc2)C1 (stereo not given),84.8%
16,Cc1cccc(-c2noc(CCC(=O)Nc3ccccc3)n2)c1,84.9%
17,Nc1ncnc(Nc2ccccc2C(F)(F)F)n1,93.3%
18,CCNc1nc(N2CCCCC2)nc(-n2nnc(C(=O)OCC)c2C)n1,94.3%
19,Cc1ccc(S(=O)(=O)N2CCCC(C(=O)NC3=NCCS3)C2)cc1 (stereo not given),85.4%
20,O=C1C(C=NCCCn2ccnc2)=C(O)c2ccccc21,82%

# Same assay, conditions: H69AR cells, CellTiter-Glo, 72 h; compound alone cytotoxicity; at 10 µM
row,SMILES,viability
1,O=C(Cn1nnc(-c2cccc(C(F)(F)F)c2)n1)NC(=O)NCc1ccco1,74.1%
2,Cc1cccc(NS(=O)(=O)c2cc(C(=O)OCC(=O)Nc3cc(C)on3)ccc2C)c1,112%
3,O=C(O)c1c(Cl)c(Cl)c(Cl)c(Cl)c1C(=O)N1CCOCC1,95.7%
4,CCN1CCCC1CNC(=O)CS(=O)(=O)Cc1nc(-c2ccccc2C)oc1C (stereo not given),88.1%
5,Cc1ccc(OCC(O)Cn2c(=N)n(CCN3CCCCC3)c3ccccc32)cc1 (stereo not given),18.6%
6,O=C1c2ccccc2CN1CCNS(=O)(=O)c1ccc(Cl)cc1,88%
7,COC(=O)C1CCN(C(=O)c2sc3nc(-c4ccc(F)cc4)cn3c2C)CC1,100%
8,CCCCc1cc(=O)oc2cc(C)cc(OC(C)C(=O)O)c12 (stereo not given),104%
9,COc1cccc(OC)c1OCCN1CCN(C(=O)c2ccco2)CC1,95.8%
10,CC(C)NC(=O)CSCc1ccccc1Cl,94.8%
11,CC(=O)N1CCN(c2ccc(N=Cc3c(O)n(Cc4ccccc4)c(=O)[nH]c3=O)cc2)CC1,94.6%
12,CCC1=C(C(=O)OC)C(c2cc(OC)ccc2OC)C(C#N)=C(N)O1 (stereo not given),87.2%
13,CCCCCn1c(CN2CCN(C(=O)OCC)CC2)nc2c1c(=O)[nH]c(=O)n2C,98.5%
14,Cc1ccc(N2CCN(C(=S)c3ccc(N(C)C)cc3)CC2)cc1,82.6%
15,COc1ccccc1NC(=O)N1CCCC1C(=O)NC1CCCCC1 (stereo not given),80.1%
16,CCOc1ccc(OCC)c(NC(=O)CN2CCN(C(=O)c3ccco3)CC2)c1,68.8%
17,C=CCN(C(=O)CNC(=O)c1ccco1)C(C(=O)NC1CCCCC1)c1ccccc1F (stereo not given),100%
18,Cc1ccc2cc(CN(CC3CCCO3)S(=O)(=O)c3ccc4c(c3)OCCO4)c(=O)[nH]c2c1C (stereo not given),86.1%
19,COc1cc(OC)cc(-n2nnnc2SCC(=O)N2CCCC2)c1,87.4%
20,O=C(CSc1nnc(Cn2nnc(-c3ccccc3)n2)n1-c1ccccc1)Nc1ccc(F)cc1,75.7%

row,SMILES,viability
1,O=C(NC1CCCC1)c1ccc(S(=O)(=O)N2CCCC2)cc1,87.6%
2,C=CCSc1nnc(-c2ccccc2NC(C)=O)c(=O)[nH]1,93%
3,COc1ccc(C2C(=O)N(C3CCCCC3)CC(=O)N2Cc2ccco2)cc1 (stereo not given),97.7%
4,COc1ccc(-c2cc(O)cc(O)c2)cc1,87.6%
5,Cc1cccc(NC(=O)CCN2CCN(C/C=C/c3ccccc3)CC2)c1,86.3%
6,CCCn1c2ccccc2c2nnc(SCC(=O)OCC)nc21,91.2%
7,COc1cccc(C2C(C(=O)c3cc4ccccc4o3)=C(O)C(=O)N2CCN(C)C)c1OC (stereo not given),100%
8,O=C(COc1ccc(F)cc1Br)N1CCc2ccccc21,75.3%
9,S=C(c1ccc(-c2cc(Cl)ccc2Cl)o1)N1CCOCC1,98.5%
10,O=C(NCN1CCCCC1)c1cnccn1,89.9%
11,O=C(CSc1nnc(-c2ccco2)c(-c2ccco2)n1)Nc1ccccc1,77.6%
12,CCC1(c2ccc(F)cc2)NC(=O)N(CC(=O)c2ccc[nH]2)C1=O (stereo not given),96.6%
13,CCN1CCN(C(=O)c2ccc3c(=O)n(C4CCCC4)c(=S)[nH]c3c2)CC1,84.7%
14,N#CC1=C(N)SC(N)=C(C#N)C1CCc1ccccc1,23.3%
15,O=C(NCc1ccc2c(c1)OCO2)C1CCCN(S(=O)(=O)c2cccnc2)C1 (stereo not given),92.4%
16,Cc1cccc(-c2noc(CCC(=O)Nc3ccccc3)n2)c1,91.2%
17,Nc1ncnc(Nc2ccccc2C(F)(F)F)n1,95.6%
18,CCNc1nc(N2CCCCC2)nc(-n2nnc(C(=O)OCC)c2C)n1,95.7%
19,Cc1ccc(S(=O)(=O)N2CCCC(C(=O)NC3=NCCS3)C2)cc1 (stereo not given),91.8%
20,O=C1C(C=NCCCn2ccnc2)=C(O)c2ccccc21,99.2%
